In PubChem BioAssay AID1063 (University of Pittsburgh Molecular Library Screening Center, 2008) one finds inhibition data, which are given here for 94 compounds.

Structures are written as SMILES. In all, about 200,000 compounds went through this assay and about 18,000 (9%) were called active. The sample holds actives, similar compounds and a random draw of the others, so the mix is not that of the screen. Rule as the data show it: active = inhibition above about 50%; inactive = the rest.

This test in a line: antileishmanial activity against promastigotes – primary screen (AID 1063).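 Also: promastigotes grown with compound for 44 hours at 28 °C.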 As to conditions: Leishmania major promastigotes, resazurin fluorescence viability; at 10 µM; active compounds read high. For orientation: The colour change of resazurin is a common sign of viable cells or microbes.
In general, inhibition refers to the drop in the measured response relative to a control, in per cent. In the case of `O=C(NCCN1CCOCC1)Nc1cccc(Cl)c1`, the inhibition is -0.08% (inactive).
`O=C(NCCCNc1ccc([N+](=O)[O-])cc1Cl)c1ccccc1F`: the inhibition was 11.1% (inactive).
As to `O=C(N/N=C/c1ccc(OCC2COCCO2)cc1)c1ccc(Br)cc1` (centres undefined), the inhibition was 40.5% (inactive).
In the case of `Cc1cc([N+](=O)[O-])ccc1NC(=O)c1ccc(NC(=O)C(C)C)cc1`, the inhibition is -5.33% (inactive).
To `COc1ccc(C(C(O)C(=O)c2c[nH]c3ccccc23)N2CCN(c3ccccc3)CC2)cc1` (centres undefined) belongs 60.7% (active).
For the compound `Cc1c(Cl)cccc1NC(=S)NCc1ccc2c(c1)OCO2`, the inhibition was 81.5% (active).
As for `CCC(C)(NC(=O)c1ccccn1)C(=O)NC1CCCCC1` (centres undefined), the inhibition was 0.94% (inactive).
With `O=C(c1cccc(S(=O)(=O)N2CCCC2)c1)N(Cc1ccco1)C1CCS(=O)(=O)C1` (centres undefined), the inhibition is -2.42% (inactive).
For the compound `CCOc1ccccc1C(=O)NC1CC2CCCC(C1)N2Cc1ccccc1` (centres undefined), the inhibition was 16% (inactive).
In the case of `COCCCNC(=S)N(Cc1ccccc1)Cc1ccc(F)cc1`, the inhibition is 9.14% (inactive).
For `Cc1csc(NC(=O)Nc2ccccc2[N+](=O)[O-])n1`, the inhibition was 4.81% (inactive).
To `CCCc1cc(=O)[nH]c(SCC(=O)OCc2ccccc2)n1` belongs 1.09% (inactive); to `CCOc1cc(C)c(Cl)cc1S(=O)(=O)n1nnc2ccccc21`, 1.2% (inactive).
Consider `O=c1c2c(nc3n1CCCCC3)sc1c(O)cccc12`, for which the inhibition was -1.41% (inactive).
`Fc1cccc(Cc2noc(CN3CCN(c4cnccn4)CC3)n2)c1`: the inhibition is -3.37% (inactive).
In the case of `Cc1nc(Nc2ccc(S(=O)(=O)N3CCCC3)cc2)c2nnn(Cc3ccccc3)c2n1`, the inhibition is 0.17% (inactive).
Take `CCC(c1nnnn1Cc1ccco1)N(Cc1cc2cc(OC)ccc2[nH]c1=O)C1CCCCC1` (centres undefined): the inhibition is 49.5% (inactive).
On to `COc1ccccc1NC(=O)c1ccc(C)s1`, for which the inhibition is 13.5% (inactive).
In the case of `Cn1ncc(N2CCN(S(=O)(=O)c3ccc(Br)cc3)CC2)c(Cl)c1=O`, the inhibition is 39.2% (inactive).
Consider `O=C(Oc1cccc(O)c1)C1CCCCC1`, for which the inhibition was -0.1% (inactive).
As for `O=C(NCc1ccco1)c1ccc(NS(=O)(=O)c2cccc([N+](=O)[O-])c2)cc1`, the inhibition is -9.32% (inactive).
`Cc1ccc(-c2noc(CCC(N)=O)n2)cc1`: the inhibition is -4.98% (inactive).
In the case of `O=C(NCc1ccco1)C(=O)c1cn(CC(=O)N2CCCCCC2)c2ccccc12` it was 5.44% (inactive); in that of `CCN(Cc1nc2ccccc2c(=O)[nH]1)Cc1cc(=O)oc2cc(C)c(C)cc12`, 73.8% (active).
Take `COc1cccc(CNC(=O)CCN2C(=S)NC(C)(C)CC2C)c1` (centres undefined): the inhibition is -13.5% (inactive).
Turning to `Cc1ccc(C(C)C)cc1OCCN1CCCC1`, the inhibition was 92.5% (active).
With `COc1ccc(OCC(O)CNC(=O)Nc2ccc(Cl)cc2)cc1` (centres undefined), the inhibition is -4.73% (inactive).
For `COc1cc(NC(=O)c2ccccc2NS(=O)(=O)c2ccc(Cl)s2)cc(OC)c1`, the inhibition was 74.3% (active).
Take `Cc1ccc([N+](=O)[O-])c(OCCCNCC(C)O)c1` (centres undefined): the inhibition is -0.76% (inactive).
`CCOC(=O)CSc1ccccn1`: the inhibition was -7.49% (inactive).
Take `O=C(Cn1nnc(-c2ccccc2)n1)NCc1ccc2c(c1)OCO2`: the inhibition was -6.91% (inactive).
With `COc1ccc(C2CC(c3ccccc3)=NN2C(=O)CSc2nccc(=O)[nH]2)cc1` (centres undefined), the inhibition is -0.2% (inactive).
Regarding `Cc1c(NC(=O)CSc2cccc3cccnc23)c(=O)n(-c2ccccc2)n1C`, the inhibition is 44.5% (inactive).
In the case of `COc1ccc(C(=O)Nc2ccccc2C(=O)N/N=C/c2ccccc2OC)cc1` it was 6.31% (inactive).
In the case of `Clc1ccc(-c2csc(-c3ccncc3)n2)cc1`, the inhibition was 5.86% (inactive).
For the compound `CC(Oc1ccc(Br)cc1Br)C(=O)NC1CCCC1` (centres undefined), the inhibition was -1.48% (inactive).
`COc1ccc(N/N=C2/CCCCC2=O)cc1`: the inhibition was 67.6% (active).
In the case of `COc1cc(/C=N/Nc2ccc(C)cc2)cc(Br)c1O`, the inhibition is -20.7% (inactive).
For `Cc1cccc(N2CCN(C(=O)c3cnn4c(C(F)F)cc(-c5ccccc5)nc34)CC2)c1C`, the inhibition is 90.6% (active).
In the case of `COCCNC(=O)c1ccc(-n2c(SCc3cccnc3)nc3ccccc3c2=O)cc1` it was -2.65% (inactive); in that of `CCOC(=O)c1sc(=S)n2c1[nH]c(=O)c1ccc(C(=O)OC)cc12`, -7.11% (inactive).
For the compound `Cc1ccc(N(Cc2ccc(C(=O)Nc3ccccc3C(=O)NCc3ccco3)cc2)S(C)(=O)=O)cc1C`, the inhibition was 61.3% (active).
Take `O=C(CSc1ccc(-c2ccccc2)nn1)NCC1CCCO1` (centres undefined): the inhibition was -4.19% (inactive).
Turning to `Cc1cccc(OCCCC(=O)Nc2ccc(S(=O)(=O)N3CCCC3)cc2)c1`, the inhibition is 44.8% (inactive).
For `CCOC(=O)COc1ccc([N+](=O)[O-])cc1`, the inhibition is 62.2% (active).
In the case of `Cc1ccc(NC(=O)CCN2CCc3ccccc3C2)cc1` it was 5.9% (inactive).
Consider `Clc1ccc(-c2nnc(-c3ccccc3)nc2N2CCSCC2)cc1`, for which the inhibition was 58.6% (active).
In the case of `N#C/C(=C\c1ccccc1C(F)(F)F)C(=O)Nc1ccccc1F` it was 7.15% (inactive); in that of `Cc1ccc(S(=O)(=O)c2ccc(Oc3ccccc3)cc2)cc1`, -3.38% (inactive); in that of `CCN(CC)C(=O)Cn1cc(S(=O)(=O)CC(=O)NCc2ccc3c(c2)OCO3)c2ccccc21`, -2.2% (inactive).
On to `Cc1ccc(OCc2n[nH]c(=S)n2-c2ccccc2)cc1`, for which the inhibition is 0.68% (inactive).
Turning to `Cc1cccc(C)c1N1CCN(S(=O)(=O)N2CCCCC2)CC1`, the inhibition is 15.9% (inactive).
As for `O=C(NCCOc1ccccc1)c1ccccc1`, the inhibition was -1.77% (inactive).
Consider `CC1CCN(c2ccc([N+](=O)[O-])cc2C(N)=O)CC1`, for which the inhibition is -3.26% (inactive).
In the case of `Cc1ccsc1/C=N/n1c(=S)[nH]nc(C)c1=O`, the inhibition is 99% (active).
As for `CC1CN(/C=C/C(=O)C(F)(F)F)CC(C)O1` (centres undefined), the inhibition is -1.49% (inactive).
For `Cc1nnnn1/C(=C\c1ccccc1)C(=O)OCC(=O)N1CC2(C)CC1CC(C)(C)C2` (centres undefined), the inhibition was 100% (active).
`CCN(CC)CCCNC(=O)c1cc(-c2cccc(Cl)c2)on1`: the inhibition was 87.4% (active).
On to `O=C1c2oc3ccc(Br)cc3c(=O)c2C(c2cccc(F)c2)N1CCO` (centres undefined), for which the inhibition is -1.54% (inactive).
In the case of `CCOC(=O)C1=C(C)NC(SC)=NC1c1ccccc1` (centres undefined) it was 8.85% (inactive); in that of `CC(=O)Oc1ccc(C(=O)Nc2nccs2)cc1`, -7.34% (inactive); in that of `CCCCSc1nc2ccccc2[nH]1`, -4.2% (inactive).
Turning to `CCOC(=O)Cc1csc(NC(=O)Nc2ccccc2)n1`, the inhibition was 0.22% (inactive).
To `Cc1ccc(C(C(=O)NC2CCCC2)N(Cc2ccco2)C(=O)CCC(=O)Nc2ccccn2)cc1` (centres undefined) belongs -1.72% (inactive).
With `Cc1nn(C)c(Oc2ccccc2)c1CCNS(=O)(=O)c1ccc(F)cc1`, the inhibition is 97.5% (active).
Consider `CCOC(=O)N/N=C/c1cccnc1`, for which the inhibition is 1.46% (inactive).
For `Cc1ccc(N(C(=O)c2ccc(S(=O)(=O)N(C)C)cc2)C2C=CS(=O)(=O)C2)cc1` (centres undefined), the inhibition is 5.35% (inactive).
With `COc1ccccc1N(CC(=O)N1CCCCC1)S(=O)(=O)c1ccccc1`, the inhibition is -2.25% (inactive).
As to `CN1CCC(=NNC(=O)CN(c2cccc(Cl)c2)S(C)(=O)=O)CC1`, the inhibition is -4.77% (inactive).
As to `Cc1ccccc1C(OCCN(C)C)C1CCCCC1` (centres undefined), the inhibition is 18.1% (inactive).
Consider `CC1(C)CC(=O)c2c(n(S(=O)(=O)c3ccccc3)c3ccc(NS(=O)(=O)c4ccccc4)cc23)C1`, for which the inhibition was 98.6% (active).
Turning to `COc1ccccc1NC(=O)/C=C/C(=O)O`, the inhibition is -7.02% (inactive).
In the case of `CNC(=S)NNC(=O)c1cccn(Cc2ccccc2)c1=O`, the inhibition was -2.81% (inactive).
`Cc1cc(C(F)F)n2nc(C(=O)Nc3ccc(S(=O)(=O)NC45CC6CC(CC(C6)C4)C5)cc3)nc2n1`: the inhibition is 99% (active).
As for `C=CCn1c2ccccc2c2nnc(SC(CC)C(=O)Nc3nc(C)c(C(=O)OCC)s3)nc21` (centres undefined), the inhibition is 62.5% (active).
Consider `COc1ccccc1CNCc1cccs1`, for which the inhibition is 7.82% (inactive).
`CC(C)C1Nc2c(C(=O)O)cccc2C(Nc2ccccc2C(=O)O)C1(C)C` (centres undefined): the inhibition was 0.14% (inactive).
For the compound `COc1cc(OC)cc(-c2nc(=S)n3ccsc3n2)c1`, the inhibition was -3.3% (inactive).
Regarding `O=C(c1ccc(CSc2ccccc2)cc1)N1CCCCCC1`, the inhibition was -6.75% (inactive).
In the case of `O=C(/C=C/c1ccc(F)cc1)NCCNC(=O)/C=C/c1ccc(F)cc1` it was -1.31% (inactive).
As to `CN(C)c1ccc(Nc2c3c4c(cccc4n(C)c2=O)C(=O)c2ccccc2-3)cc1`, the inhibition was 59% (active).
Consider `CC(C)(O)C#Cc1ncc(C(F)(F)F)cc1Cl`, for which the inhibition is -3.82% (inactive).
`O=C(NCc1ccc2c(c1)OCO2)c1ccc2c(c1)C(=O)N(CC1CCCO1)C2=O` (centres undefined): the inhibition is -1.97% (inactive).
On to `NS(=O)(=O)c1ccc(NC(=O)COC(=O)c2ccc(Cl)nc2)cc1`, for which the inhibition was -7.52% (inactive).
In the case of `NC(=O)c1c(Nc2nc3c(F)cccc3s2)sc2c1CCCC2` it was 0.33% (inactive); in that of `C/C(=N/OC(=O)c1c(-c2c(F)cccc2Cl)noc1C)c1cnccn1`, 0.04% (inactive); in that of `Cc1cccc(OCC(=O)Nc2ccccc2F)c1`, 8.74% (inactive).
Consider `N#C/C(C(=S)Nc1ccccc1)=C1/NN=C(N2CCOCC2)N1c1ccccc1`, for which the inhibition is 4.1% (inactive).
On to `Cc1ccc(SCCC(=O)NCc2ccccn2)cc1`, for which the inhibition is 3.06% (inactive).
On to `Cc1ccc2c(Cl)c(C(=O)NCCCn3ccnc3)sc2c1`, for which the inhibition was 99.3% (active).
To `CC1CN(CCCOc2ccccc2-c2ccccc2)CC(C)O1` (centres undefined) belongs 88.7% (active); to `O=c1c(Cl)c(NC2CC2)cnn1-c1ccccc1`, -1.71% (inactive).
In the case of `Cc1cc2cc(CNC(=O)c3cccs3)ccc2[nH]1`, the inhibition is -4.21% (inactive).
For `COc1ccc(N=C2SC(C(=O)Nc3ccc(F)cc3)CC(=O)N2C)cc1` (centres undefined), the inhibition was 20.6% (inactive).
